An excerpt weighted towards active compounds, which were near 2.5% of everything screened.
CHT allo act = human CHT allosteric activation; Q9GZV3; CHT-expressing cells, membrane potential dye, choline EC20; hits give high values; LV-AA mutant CHT in HEK293 cells; B-score at 10 µM; 310,000 tested, 0.49% active;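 active means initial fluorescence not abnormally high and integrated response B-score, plate-corrected, over 3 SD above library mean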
ANO1 activ = activators or potentiators of mouse TMEM16A chloride channel. 340,000 tested, 0.3% active. B-score at 10 µM. HEK293 TMEM16A/YFP-H148Q/I152L, iodide quench fluorescence; hits give low values;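 active means fluorescence-ratio B-score plate-corrected deviation score at least 3 library SD below zero, with starting fluorescence score within 5 deviations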;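 further: channel opened by trigger with iodide after compound preincubation; score built on the fluorescence ratio of max minus min over baseline; more negative score means more quench and so TMEM16A activation or potentiation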
PKA-R1A activ = PKA-R1A complex activation; PKA-R1A dissociation, Cy5-IP20 fluorescence polarization; scaled: DMSO 0%, 113 µM cGMP 100%; activation, % at 11.4 µM; 340,000 tested, 0.083% active; AID 504707;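 active means percent activation above the mean of all tested compounds plus 3 SD, cut at about 19% in these data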;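 further: higher means more PKAc released from R1A so a rise in polarization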
PKA-R2B activ = activators of human PKA-R2B complex; P22694+P31323; 340,000 tested, 0.079% active; activation, % at 11.4 µM; AID 504700; PKA-R2B holoenzyme dissociation, Cy5-IP20 fluorescence polarization; R2B truncated from residue 108, S112A mutant; 0% DMSO only, 100% 113 µM cGMP;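 active means activation above a cutoff set at the mean over all compounds plus 3 SD, cut at about 18% in these data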;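 further: higher means more holoenzyme dissociation and a rise in polarization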
Target sequence (P31323 whole entry, looked up, other chains not shown, the tested form may be a part): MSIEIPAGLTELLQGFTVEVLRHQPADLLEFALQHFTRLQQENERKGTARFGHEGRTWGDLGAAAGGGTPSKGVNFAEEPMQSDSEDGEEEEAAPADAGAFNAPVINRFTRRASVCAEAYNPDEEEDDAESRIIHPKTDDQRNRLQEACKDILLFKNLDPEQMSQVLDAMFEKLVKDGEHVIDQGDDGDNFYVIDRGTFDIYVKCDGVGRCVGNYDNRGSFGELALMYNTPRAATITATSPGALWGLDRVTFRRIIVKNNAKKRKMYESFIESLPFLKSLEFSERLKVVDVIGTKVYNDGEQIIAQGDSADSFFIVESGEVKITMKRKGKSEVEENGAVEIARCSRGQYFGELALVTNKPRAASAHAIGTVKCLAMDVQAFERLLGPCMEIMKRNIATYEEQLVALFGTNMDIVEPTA
TMEM16A inh = blocks the mouse calcium-activated chloride channel TMEM16A | 310,000 tested, 1.2% active | HEK293 TMEM16A/YFP iodide influx fluorescence, ionomycin | AID 588511 | normalized B-score (activity score, 25-100; higher = stronger inhibition) at 10 µM | Q8BHY3;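 active means ratio plate-corrected score three or more library SD toward inhibition, starting fluorescence score within five deviations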;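 further: score derived from kinetic fluorescence span divided by baseline fluorescence per well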
CHT inh = inhibits the human high affinity choline transporter. AID 488975. B-score at 10 µM. Q9GZV3. CHT-expressing cells, membrane potential dye, choline response; hits give low values. 310,000 tested, 0.86% active;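 active means B-score over 3 SD under the library average, and starting fluorescence ratio not unusually high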;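 further: choline stimulus applied at its EC90 after an EC20 pre-addition; B-score computed on integrated fluorescence ratio after choline addition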
TMEM16A reconf = re-confirmation of mouse TMEM16A chloride channel inhibitors; shares compounds with TMEM16A inh; HEK293 TMEM16A/YFP-H148Q, iodide quench fluorescence; ionomycin added to raise cell calcium; inhibition, % at 10 µM; 2,300 tested, 39% active;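 active means mean duplicate percent inhibition, scaled so buffer wells are 0 and the reference blocker 100, over three buffer SD above buffer mean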
TMEM16A Ca cntr = calcium mobilization counter-screen hit for TMEM16A inhibitor series. TMEM16A/YFP HEK293, Fluo4 calcium mobilization. 2,300 tested, 2% active. AID 652231. calcium response (% of ionomycin), % at 10 µM. shares compounds with TMEM16A inh;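 active means duplicate-averaged calcium signal over 20% of the ionomycin maximum, relative to buffer baseline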;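 further: each well's signal is peak minus trough fluorescence divided by its pre-addition baseline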
Parental YFP cnt = counter-screen for TMEM16A inhibitors: effect in parental YFP-HEK293 cells; shares compounds with TMEM16A inh; iodide YFP quench, ionomycin; YFP ratio F(max-min)/F0 at 10 µM; 2,300 tested, under 10 active; AID 652233;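 active means yellow fluorescent protein signal ratio exceeding the buffer control mean by over 5 SD of those controls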;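 further: ratio is mean of duplicate wells from kinetic YFP trace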
ClC-1 inh = selectivity of TMEM16A inhibitors: inhibition of rat ClC-1 chloride channel; shares compounds with TMEM16A inh; CHO ClC-1-YFP, iodide influx fluorescence quench; iodide control reads 0, buffer control 100; ratio percent, % at 10 µM; 2,300 tested, under 10 active;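 active means duplicate-mean ratio percent above the mean of iodide-only control wells, which defines zero, plus 5 of their SD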;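 further: higher percent means stronger block of ClC-1 iodide influx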
Of the large screens only hits and unclear results are named; the others gave an inactive call (follow-up assays come after a bar, where shown).

CCOC(=O)C(CSCC(=O)c1ccc(Cl)cc1)NC(=O)OC(C)(C)C (configuration not stated)	TMEM16A inh 100 | TMEM16A reconf inactive | TMEM16A Ca cntr inactive | Parental YFP cnt inactive | ClC-1 inh inactive
COc1ccccc1NC(=O)[C@@H]1CCCN1S(=O)(=O)c1ccc(Cl)cc1	none (no result: CHT allo act, TMEM16A inh, CHT inh)
Cc1cc(F)ccc1S(=O)(=O)Nc1ccccc1C(=O)Nc1ccccc1N1CCOCC1	TMEM16A inh 25 | TMEM16A reconf inactive | TMEM16A Ca cntr inactive | Parental YFP cnt inactive | ClC-1 inh inactive
COc1ccc(NC(=O)c2cnc3sccn3c2=O)cc1	TMEM16A inh 100 | TMEM16A reconf inactive | TMEM16A Ca cntr inactive | Parental YFP cnt inactive | ClC-1 inh inactive
CC(=O)Nc1ccc(S(=O)(=O)N2c3ccccc3C(C)=CC2(C)C)cc1	none
CC1=C(C(N)=O)C(c2ccncc2)n2nc(-c3ccccc3Cl)nc2N1 (configuration not stated)	TMEM16A inh 100 | TMEM16A reconf inactive | TMEM16A Ca cntr inactive | Parental YFP cnt inactive | ClC-1 inh inactive
O=C(CCc1nc2ccccc2c(=O)[nH]1)N1CCN(S(=O)(=O)c2cccc(F)c2)CC1	none
CCc1noc(C)c1C(=O)NCCN1C(=O)S/C(=C\c2ccc(OC)cc2)C1=O	none
COc1ccc(CCNc2ncnc3sccc23)cc1OC	ANO1 activ -7.81, TMEM16A inh 100 | TMEM16A reconf 23.5% | TMEM16A Ca cntr inactive | Parental YFP cnt inactive | ClC-1 inh inactive
Cc1cccn2cc(CCNC(=O)c3cccs3)nc12	none
CC[C@@]1(C(=O)OC)N[C@H](CN(C)C(=O)COc2ccccc2)[C@@H]2C(=O)N(Cc3ccccc3)C(=O)[C@@H]21	none (no result: CHT allo act, ANO1 activ, TMEM16A inh, CHT inh)
CCc1ccc(OCCSc2nc3ccccc3n2CC(=O)O)cc1	none
COc1ccc(CC(=O)OCC(=O)N2CCCc3ccccc32)cc1OC	none
Cc1ccc(NC(=O)CNc2cccc(C)c2C)c(C)c1	TMEM16A inh 100 | TMEM16A reconf inactive | TMEM16A Ca cntr inactive | Parental YFP cnt inactive | ClC-1 inh inactive
C/C(=N\NC(=O)c1ccc(-c2ccccc2)cc1)c1cccc(N)c1	none
CCOC(=O)C1(Cc2cccc(F)c2)CCN(C(=O)c2cnccn2)CC1	none
CC(Oc1cccc(Cl)c1)C(=O)Nc1ccc(N2CCOCC2)cc1N1CCOCC1 (configuration not stated)	TMEM16A inh 25 | TMEM16A reconf inactive | TMEM16A Ca cntr inactive | Parental YFP cnt inactive | ClC-1 inh inactive
Cn1c(CNS(=O)(=O)c2ccc(F)cc2)n[nH]c1=S	TMEM16A inh 100 | TMEM16A reconf inactive | TMEM16A Ca cntr inactive | Parental YFP cnt inactive | ClC-1 inh inactive
Cc1ccc(S(=O)(=O)N2CC3(O)CN(C(=O)OC(C)C)N(C(=O)OC(C)C)CC3(OC(=O)NCc3ccccc3F)C2)cc1 (configuration not stated)	none (no result: CHT allo act, ANO1 activ, TMEM16A inh, CHT inh)
CCN(Cc1ccccc1)C(c1ccc(C)cc1)c1nnnn1C(C)(C)CC (configuration not stated)	TMEM16A inh 100 | TMEM16A reconf inactive | TMEM16A Ca cntr inactive | Parental YFP cnt inactive | ClC-1 inh inactive
COc1ccccc1N1CCN(C(=O)CSc2nnc3n2C(C)(C)Cc2ccccc2-3)CC1	TMEM16A inh 25 | TMEM16A reconf inactive | TMEM16A Ca cntr inactive | Parental YFP cnt inactive | ClC-1 inh inactive

Compound activity as filed in PubChem BioAssay.
